Screening data (PubChem)
Luciferase inh = Photinus pyralis luciferase inhibition. purified P. pyralis luciferase, luminescence, biochemical. Potency, µM (doses to about 115 µM), usual class: inhibitors. hit rate 2.5% among 76,000. P08659; further: nearly all actives have a fitted effect of over 65% in size
Target sequence (P08659 whole entry, looked up): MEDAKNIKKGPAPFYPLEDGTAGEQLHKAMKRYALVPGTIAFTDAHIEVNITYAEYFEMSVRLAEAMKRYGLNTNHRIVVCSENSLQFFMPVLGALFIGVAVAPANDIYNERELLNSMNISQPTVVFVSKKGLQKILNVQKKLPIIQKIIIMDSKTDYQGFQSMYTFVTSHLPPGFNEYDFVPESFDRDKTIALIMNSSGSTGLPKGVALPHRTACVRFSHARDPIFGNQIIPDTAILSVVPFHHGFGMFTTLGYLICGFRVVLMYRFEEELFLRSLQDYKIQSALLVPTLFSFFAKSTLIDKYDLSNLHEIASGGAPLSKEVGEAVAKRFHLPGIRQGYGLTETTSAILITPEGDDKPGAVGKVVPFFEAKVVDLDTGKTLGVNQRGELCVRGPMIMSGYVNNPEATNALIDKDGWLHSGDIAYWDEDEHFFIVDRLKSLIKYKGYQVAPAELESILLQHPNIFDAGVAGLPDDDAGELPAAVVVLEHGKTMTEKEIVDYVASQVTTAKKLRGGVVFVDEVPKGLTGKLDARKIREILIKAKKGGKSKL
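Inhibitors were tested against purified firefly luciferase in a biochemical, low-substrate format (both substrates at 10uM) and luminescence measured with a CCD imager.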
HEK cytotox = kills HEK 293 cells; HEK 293 viability, ATP luminescence (CellTiter-Glo), 48-72 h; Potency, µM (series often up to 115 µM), for inactives: top-dose activity change, negative = cytotoxicity, usual class: inhibitors; hit rate 6.6% among 94,000; AID 1345083; further: nearly all actives have a fitted effect of over 60% in size
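250 HEK 293 cells/well; compound by pintool; incubated 48 or 72 hr at 37 degree Celsius; CellTiter-Glo added, 10 min RT, luminescence imaged.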
NIH3T3 tox = kills NIH 3T3 cells; NIH 3T3 viability, CellTiter-Glo ATP luminescence, 48-72 h; Potency, µM (series often up to 96.7 µM), without a hit: at the top dose activity change, negative = cytotoxicity, hits mostly inhibitors; hit rate 4.3% among 94,000; AID 1345082; further: nearly all actives have a fitted effect of over 55% in size
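Cytotoxicity was measured by CellTiter-Glo ATP luminescence after 48 or 72 h compound exposure at 37 °C. Mouse NIH 3T3 fibroblasts were seeded at 400 cells/well and dosed by 23 nL pin transfer.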
GPT2 inh = inhibitors of human GPT2 alanine aminotransferase | Recombinant GPT2, coupled pyruvate oxidase/HRP Amplex Red fluorescence | hit rate 0.25% among 100,000 | Potency, µM (series often up to 57.7 µM), inactives show at the top dose activity change, negative = inhibition, hits mostly inhibitors | Q8TD30 | AID 1671188; further: nearly all actives have a fitted effect of over 60% in size
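Fluorescence of coupled pyruvate oxidase/HRP/Amplex Red system (50uM Amplex, 30 min, dark) reports pyruvate formed by GPT2. Enzyme reaction: 10ng/uL GPT2, 2mM L-alanine, 250uM a-KG, 30 min room temperature, pH 7.5; 50uM AOA control.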
hNpr1 antagonist = human Npr1 receptor antagonism | hit rate 1.6% among 76,000 | P16066 | Potency, µM (highest dose often 46.3 µM), inactives show at the top dose activity change, negative = inhibition, usual class: inhibitors | HEK293 hNpr1 GloSensor cGMP, ANP-stimulated luminescence | AID 1347048; calls by dose curve; further: nearly all actives have a fitted effect of over 60% in size
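Compound pre-incubated 30 min at room temperature on GloSensor-loaded HEK293 cells stably carrying hNpr1 and the pGS-40F cGMP biosensor. Stimulation uses hNppA at 0.1 nM final; luminescence is taken at baseline and 20 min post-agonist.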
* marks the source's active call; other numbers are inactive results; i = inactive; ? = inconclusive; nt = no result shown; ! = not confirmed by another sample; [ ] = remark or other dose. Shown are actives, neighbours in structure and some others; about 10% of the full set was active somewhere. Unless noted, the call rests on the fitted dose curve; in most records, active means well fitted curve in the direction sought with a large enough effect; inconclusive means small, poorly fitted or top-dose-only effect, or another doubt; inactive means no such curve, though single readings can be large; an effect the other way counts as inactive or inconclusive. On the % scale 0 is the no-effect control and ±100 the full control effect; potency means the concentration at half of the fitted maximal effect.

SMILES	Luciferase inh	HEK cytotox	NIH3T3 tox	GPT2 inh	hNpr1 antagonist
COCCc1noc(C2CNC2)n1	i	8.91µM*	17.8µM*	i	-20.5%
O=C(NCCN1CCOCC1)c1ccc(-c2ccc(N3CCCCC3)nc2)cc1	31.6µM*	?	?	i	-11.3%
O=C(NC[C@H]1Cn2c(-c3ccc(Cl)cc3)cnc2CO1)Nc1ccccc1	i	63.1µM*	?	i	?
CN1c2cccnc2CN(Cc2ccc(OC(F)(F)F)cc2)CC[C@H]1CO	i	?	?	-29.8%[88.5 µM]	3.1%[70.6 µM]
CN(Cc1ccc(F)cc1)C(=O)Nc1ccc(Cl)cc1	?	89.1µM*	?	-3.4%[88.5 µM]	-27.8%[70.6 µM]
COc1cccc(-c2cc3c(ccn3C(C)C)c(C(=O)NCc3c(C)cc(C)[nH]c3=O)n2)c1	i	?	?	i	-0.6%
CN(C)c1ccc(CN2CCC3(COc4ccccc4C(=O)N3)C2)cc1 (centres undefined)	i	?	?	i	-2.9%
O=C(c1ccccc1)N1CC[C@H](c2nc3ccc(F)cc3[nH]2)C1	i	?	-26.3%[138 µM]	-16.0%[88.5 µM]	2.1%[70.6 µM]
CCC(=O)Nc1cccc(OCC(=O)NCc2sc(C)nc2CC)c1	i	0.7%	2.1%	0.3%	-1.3%
Cc1cc(OC2CN(C(=O)c3ccccn3)C2)ccc1F	?	79.4µM*	?	4.1%[88.5 µM]	-6.8%[70.6 µM]
Cc1c(-c2ccccc2F)[nH]c2ccc(CNC(=O)CCN3CCCO3)cc12	15.8µM*	?	?	-20.8%	-15.3%
CCn1c2c(c(=O)n1-c1ccccc1)CCN(Cc1cncc(OC)c1)C2	i	i	100µM*	i	2.4%[70.6 µM]
CCCCOc1ccc(C(=O)CCN2CCCCC2)cc1	nt	nt	nt	i	nt
Cc1nnc(-c2cc(-c3ccc(CO)cc3)ccn2)n1Cc1ccncc1	i	3.6%[172 µM]	?	i	0.5%[70.6 µM]
FC1CCN(Cc2cn(Cc3ccccc3)nc2-c2cc3ccccc3o2)CC1	i	31.6µM*	?	-2.2%	-2.9%
COc1ccc(C(=O)N2C[C@@H](F)[C@@H](OCc3nc4ccccc4o3)C2)cc1	i	100µM*	-29.9%[174 µM]	-12.5%[88.5 µM]	0.5%[70.6 µM]
COc1ccc(-c2nc3cc(C)ccc3cc2CN2CCC(N(C)C)C2)cc1 (centres undefined)	?	?	?	-4.8%	1.9%
CC(C)CNC(=O)Nc1cccc(-c2ccc(N3CCC(C)CC3)nn2)c1	0.316µM*	-7.8%	-19.8%	i	7.08µM*
O=C(NC1CCN(c2ccnc3ccnn23)CC1)c1ccc(F)cc1	nt	?	-30.1%	i	nt
COc1ccc(C(=O)N2CCC(N3C[C@H](O)C[C@H]3C(=O)NC3CCCCC3)CC2)cc1OC	i	-11.4%	-13.1%	i	-15.6%
O=C1NC(=NC2CCCCC2)C2(CCN(Cc3ccc(F)cc3)C2)N1c1cc(F)cc(F)c1 (centres undefined)	nt	?	31.6µM*	-6.9%	nt
OC(c1cccc(C(F)(F)F)c1)c1nc(Nc2ccc(F)cc2)n[nH]1 (centres undefined)	i	79.4µM*	?	2.8%[88.5 µM]	-26.0%[70.6 µM]
Cc1cc(=O)n(CC(=O)Nc2cccc(F)c2)c(N2CCc3ccccc3C2)n1	i	?	?	1.4%	2.3%
O=C(c1cc2ccccc2[nH]1)N1CCN(c2cc(-c3ccccc3)[nH]n2)CC1	?	?	35.5µM*	i	-10.5%
COCc1ccc2c(c1)c(OC(C)(C)C(=O)NCc1ccncc1)nn2Cc1cccc(OC)c1	i	?	10µM*	i	3.8%
SMILES	Luciferase inh	HEK cytotox	NIH3T3 tox	GPT2 inh	hNpr1 antagonist
Cc1ccc(-c2cccc(CN3CCCC(c4nc5ccc(C)cc5c(=O)[nH]4)C3)c2)c(C)c1 (centres undefined)	i	35.5µM*!	?	-5.9%	-1.7%
O[C@@H]1CN(CC2CCNCC2)CC[C@H]1c1ccc2ccccc2c1	i	?	?	-7.7%	2.2%
COc1ccc(-c2ccccc2C(=O)N2CCC(NC(=O)c3ccccc3C)CC2)nn1	nt	3.2%	4.7%	nt	nt
Cc1nc(NC(=O)C2CC(=O)N(c3n[nH]c4cccc(F)c34)C2)sc1C (centres undefined)	i	?	-9.2%	0.8%	2.0%
CC(C)Cc1cc(C(=O)NCc2nc(Cc3cccs3)no2)on1	i	-9.0%	-14.8%	i	3.5%
Cc1cn2nc(C(=O)Nc3ccc4c(c3)OCCO4)cc2c(N2CCSCC2)n1	11.2µM*	?	-15.5%	-3.6%	-26.8%
Cc1ccsc1C(=O)N1CCC[C@H](n2c(=O)n(CC3CC3)c3cccnc32)C1	i	25.1µM*	?	i	-23.2%
Cc1ccccc1C(=O)N1CCC(N2C(=O)c3c(c(C)nn3-c3ccccc3)C2C(C)C)CC1 (centres undefined)	nt	39.8µM*	?	nt	nt
COc1ccc(-c2cc(C[C@H]3CNCC[C@H]3CC(=O)NCc3ccc4c(c3)OCO4)no2)cc1	i	?	79.4µM*	?	-16.0%
CNC(=O)[C@H]1C[C@H](Oc2ccccc2)CN1C(=O)c1ccc(OC)c(OC)c1	i	-2.4%	i	-12.3%	-12.4%
CC(C)NC(=O)C1CCCN(Cc2cccc(-c3ccsc3)c2)C1 (centres undefined)	nt	44.7µM*	?	nt	nt
O[C@H]1CC[C@@H](Cc2cc(-c3ccc(F)cc3)on2)O[C@@H]1CNCc1ccncc1	i	-21.2%[172 µM]	-18.0%[174 µM]	-7.2%[88.5 µM]	-13.2%[70.6 µM]
CN1CCCCC(CC(=O)Nc2ccc(OC(F)(F)F)cc2)C1=O (centres undefined)	i	-17.5%	0.5%	i	-1.5%
O=C(c1ccc(F)cc1Cl)N1CCC2(CC1)NC(=O)N(c1ccccc1Cl)N2	i	?	?	?	0.0%
CN(Cc1ccccc1)C(=O)C[C@@H]1CCNC[C@@H]1Cc1cc(CSc2ccccc2)on1	i	?	?	-3.9%	1.1%
CC(C)n1cnnc1-c1nn(C)c2c1CN(C(=O)CCc1ccccc1)CC2	nt	3.9%	-26.7%	2.4%	nt
Cc1ccccc1N(C)C1CN(Cc2ccc(F)cc2)C1	nt	?	-22.7%[138 µM]	-11.9%[88.5 µM]	nt
CCS(=O)(=O)c1ncc(CN(C)Cc2ccc3nonc3c2)n1CCc1ccccc1	i	22.4µM*	-21.3%	-5.0%	-0.5%
c1ccc(CN(Cc2ccccn2)[C@H]2C[C@H]3CCOC[C@@]3(c3ccccc3)C2)cc1	nt	50.1µM*	?	nt	nt
CN(CCNC(=O)C1CCCN(c2cnn(Cc3ccccc3)c(=O)c2)C1)C1CCCCC1 (centres undefined)	i	-19.4%	-19.9%	-6.0%	-6.1%
COc1cccc(-c2cc(C(=O)Nc3ccc(F)cc3)c3cnn(C)c3n2)c1	nt	?	-13.5%	nt	nt
Cc1noc(-c2cccc(OC3CN(C(=O)C4CCOC4)C3)c2)n1 (centres undefined)	i	12.2%	-14.4%	i	0.6%
C=CCn1cc2c3c(cccc31)[C@H](CC(C)C)N[C@H](C(=O)N1CCN(C)CC1)C2	i	79.4µM*	63.1µM*	i	-5.3%[70.6 µM]
